According to PubChem BioAssay (EPA / NIEHS):
Inconclusive results are not listed. Active and inactive are the calls of the source. The calls were made as follows, unless noted: active = hit-call score of the fitted dose curve at least 0.9, where 1 is the maximum; inconclusive = response in the unintended direction; inactive = score below 0.9.

System: not listed separately
Assay: CCTE_Shafer_MEA_dev_per_network_spike_spike_number_mean: CCTE's Neural Network Formation Assay for Mean Number of Spikes in a Network Spike, Shafer Lab (AID 2284053; active = hit-call score of the fitted dose curve at least 0.9, where 1 is the maximum; inactive = score below 0.9;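 as to AC50: fitted as decrease in spikes per network spike relative to DMSO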)
Outline: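 Rat cortical primary cultures on 48-well MEA; compound from day 0, re-dosed with full media change DIV 5, 9. Recorded DIV 5, 7, 9, 12; spikes in 0.05 s window at network-spike peak ÷ total network spikes; AUC; loss vs DMSO.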

Row | Structure (SMILES) | AC50 | outcome
1 | CC(=O)CC(c1ccccc1)c1c(O)c2ccccc2oc1=O (configuration not stated) | 2.98 µM (active) | –
2 | OCC(O)CO | – | inactive
3 | COC(=O)[C@H]1[C@H]2C[C@@H]3c4[nH]c5cc(OC)ccc5c4CCN3C[C@H]2C[C@@H](OC(=O)c2cc(OC)c(OC)c(OC)c2)[C@@H]1OC | 4.8 µM (active) | –
4 | O=C1NC(=O)C(c2ccccc2)(c2ccccc2)N1 | – | inactive
5 | CN(C)CCCN1c2ccccc2Sc2ccc(Cl)cc21 | 4.44 µM (active) | –

System: not listed separately
Assay: CCTE_Shafer_MEA_dev_per_network_spike_spike_percent: CCTE's Neural Network Formation Assay for Percent of Spikes in a Network Spike, Shafer Lab (AID 2284054; active = hit-call score of the fitted dose curve at least 0.9, where 1 is the maximum; inactive = score below 0.9)
Outline: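 Metric: fraction of spikes falling in a 0.05 s window at network-spike peaks. Recordings were made on days 5, 7, 9 and 12 and collapsed by trapezoidal AUC. Cultures were rat cortical neurons on MEA plates, dosed continuously from plating, re-dosed at media changes.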

Row | Structure (SMILES) | outcome | AC50
6 | CC(=O)CC(c1ccccc1)c1c(O)c2ccccc2oc1=O (configuration not stated) | inactive | –
7 | OCC(O)CO | inactive | –
8 | COC(=O)[C@H]1[C@H]2C[C@@H]3c4[nH]c5cc(OC)ccc5c4CCN3C[C@H]2C[C@@H](OC(=O)c2cc(OC)c(OC)c(OC)c2)[C@@H]1OC | – | 15.3 µM (active)
9 | O=C1NC(=O)C(c2ccccc2)(c2ccccc2)N1 | inactive | –
10 | CN(C)CCCN1c2ccccc2Sc2ccc(Cl)cc21 | – | 9.39 µM (active)

System: DIO3 (gene 1735)
Assay: CCTE_GLTED_hDIO3: CCTE's human Deiodinase 3 (DIO3) Inhibition Assay, Great Lakes Toxicology and Ecology Division (GLTED) Lab (AID 2284055);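 as to AC50: potency is for inhibition seen as loss of released iodide signal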
Outline: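 hDIO3 (adenovirus-expressed) + test chemical, 3 h incubation; free iodide quantified by Sandell-Kolthoff reaction, absorbance read-out. DMSO negative control, n=3.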

Row | Structure (SMILES) | AC50 | outcome
11 | Cc1c(C)c2c(c(C)c1O)CCC(C)(COc1ccc(CC3SC(=O)NC3=O)cc1)O2 (configuration not stated) | 95.1 µM (active) | –
12 | O=Cc1ccccc1C=O | 2.92 µM (active) | –
13 | S=c1[nH]c2ccccc2s1 | 73.2 µM (active) | –
14 | O=C(Oc1ccccc1)c1cccc(C(=O)Oc2ccccc2)c1 | 64.5 µM (active) | –
15 | CCCCCCCCCCCCCCOS(=O)(=O)O | 18.5 µM (active) | –
16 | Cc1ccc(-c2cc(C(F)(F)F)nn2-c2ccc(S(N)(=O)=O)cc2)cc1 | 172 µM (active) | –
17 | CC(=O)O[C@]1(C(C)=O)CC[C@H]2[C@@H]3C=C(Cl)C4=CC(=O)[C@@H]5C[C@@H]5[C@]4(C)[C@H]3CC[C@@]21C | 5.1 µM (active) | –
18 | CCCCCCCCCCCCCCCCO | – | inactive
19 | CCCCCCC(C=O)=Cc1ccccc1 | 3.29 µM (active) | –
20 | CN(C)CCCN1c2ccccc2Sc2ccc(Cl)cc21 | 158 µM (active) | –

System: not listed separately
Assay: CCTE_Shafer_MEA_dev_LDH: CCTE's Lactate Dehydrogenase Assay for Cytotoxicity in the Neural Network Formation Assay, Shafer Lab (AID 2284068);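 also: exposure for twelve days from plating with re-dosing on DIV 5 and 9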
Outline: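 Rat cortical primary neurons, MEA culture; dosing day 0–12, full medium plus compound exchange DIV 5, 9. Read-out: LDH enzyme activity, spectrophotometric. DMSO = negative control/baseline; signal loss → cytotoxicity.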

Row | Structure (SMILES) | outcome | AC50
21 | CC(=O)CC(c1ccccc1)c1c(O)c2ccccc2oc1=O (configuration not stated) | inactive | –
22 | COC(=O)[C@H]1[C@H]2C[C@@H]3c4[nH]c5cc(OC)ccc5c4CCN3C[C@H]2C[C@@H](OC(=O)c2cc(OC)c(OC)c(OC)c2)[C@@H]1OC | – | 6.75 µM (active)
23 | O=C1NC(=O)C(c2ccccc2)(c2ccccc2)N1 | inactive | –
24 | CN(C)CCCN1c2ccccc2Sc2ccc(Cl)cc21 | – | 5.01 µM (active)

System: not listed separately
Assay: CCTE_Shafer_MEA_acute_AB: CCTE's Alamar Blue Assay for Cytotoxicity in the Neural Acute Assay, Shafer Lab (AID 2284069);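 also: active compounds lower the viability signal compared with DMSO wells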
Outline: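 Read-out: resazurin fluorescence (ex 544, em 590 nm) after CTB reagent at 1:6 dilution in fresh media. Cells: primary rat cortical neuron networks, DIV 13 or 15, chemically exposed on MEA plates; DMSO as negative control/baseline.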

Row | Structure (SMILES) | outcome
25 | Cc1c(C)c2c(c(C)c1O)CCC(C)(COc1ccc(CC3SC(=O)NC3=O)cc1)O2 (configuration not stated) | inactive
26 | NC(=Nc1ccccc1)Nc1ccccc1 | inactive
27 | O=C(N[C@@H](c1ccccc1)[C@@H]1CCCCN1)c1cccc(C(F)(F)F)c1Cl | inactive
28 | COc1ccc(OC(F)(F)F)cc1CN[C@H]1CCCN[C@H]1c1ccccc1 | inactive
29 | Nc1nc(=S)c2[nH]cnc2[nH]1 | inactive
30 | Oc1ccc(O)cc1 | inactive
31 | CC(C)COC(=O)CCCCC(=O)OCC(C)C | inactive
32 | CC(C)NCC(O)c1ccc(O)c(O)c1 (configuration not stated) | inactive
33 | CCc1cc(C2=C(C(=O)O)N(c3ccccc3C(F)(F)F)S(=O)(=O)c3ccccc32)cc2c1OCO2 | inactive
34 | O=C1OC(c2ccc(O)cc2)(c2ccc(O)cc2)c2ccccc21 | inactive
35 | c1ccc2occc2c1 | inactive
36 | COC(=O)[C@H]1[C@H]2C[C@@H]3c4[nH]c5cc(OC)ccc5c4CCN3C[C@H]2C[C@@H](OC(=O)c2cc(OC)c(OC)c(OC)c2)[C@@H]1OC | inactive
37 | Cc1cc(Cc2ccc(N)c(C)c2)ccc1N | inactive
38 | CN(C)CCCN1c2ccccc2Sc2ccc(Cl)cc21 | inactive
39 | CN(C)C(=O)NC1(c2ccccc2)CCN(CCC[C@]2(c3ccc(Cl)c(Cl)c3)CCCN(C(=O)c3ccccc3)C2)CC1 | inactive
40 | C/C=C/c1ccc(OC)cc1 | inactive
41 | CSc1ccc(Oc2ccc(S(N)(=O)=O)cc2CN(C)C)cc1C | inactive
42 | CCCC(=O)O | inactive
43 | CCN(CC)CCOc1ccc(C(=C(Cl)c2ccccc2)c2ccccc2)cc1 | inactive
44 | CN(C)C(=O)NC1(c2ccccc2)CCN(CC[C@@]2(c3ccc(F)c(F)c3)CN(C(=O)c3ccccc3)CCO2)CC1 | inactive

System: not listed separately
Assay: CCTE_Shafer_MEA_dev_AB: CCTE's Alamar Blue Assay for Cytotoxicity in the Neural Network Formation Assay, Shafer Lab (AID 2284083);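 also: resazurin reduction fluorescence as viability of cultured neurons; twelve days of exposure from plating with re-dosing on DIV 5 and 9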
Outline: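 Rat cortical primary cultures, 1.5 x 10^5 cells/well on MEA; continuous compound exposure over 12 days of network development, re-dosed with full medium change DIV 5 and 9. Alamar Blue fluorescence; loss of signal = cytotoxicity vs DMSO baseline.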

Row | Structure (SMILES) | outcome | AC50
45 | CC(=O)CC(c1ccccc1)c1c(O)c2ccccc2oc1=O (configuration not stated) | inactive | –
46 | OCC(O)CO | inactive | –
47 | COC(=O)[C@H]1[C@H]2C[C@@H]3c4[nH]c5cc(OC)ccc5c4CCN3C[C@H]2C[C@@H](OC(=O)c2cc(OC)c(OC)c(OC)c2)[C@@H]1OC | – | 10 µM (active)
48 | CN(C)CCCN1c2ccccc2Sc2ccc(Cl)cc21 | – | 15 µM (active)

System: not listed separately
Assay: CCTE_Shafer_MEA_acute_LDH: CCTE's Lactate Dehydrogenase Assay for Cytotoxicity in the Neural Acute Assay, Shafer Lab (AID 2284086);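 also: active means LDH release rises above DMSO vehicle level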
Outline: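 LDH absorbance at 490 nm in medium taken right after 40-min compound exposure; rat primary cortical neuron networks on MEA plates, days post-plating 13 or 15. Increase over DMSO baseline scored as cytotoxicity.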

Row | Structure (SMILES) | outcome
49 | NC(=Nc1ccccc1)Nc1ccccc1 | inactive
50 | O=C(N[C@@H](c1ccccc1)[C@@H]1CCCCN1)c1cccc(C(F)(F)F)c1Cl | inactive
51 | COc1ccc(OC(F)(F)F)cc1CN[C@H]1CCCN[C@H]1c1ccccc1 | inactive
52 | CC(N)=O | inactive
53 | OCC(CO)n1cnc(-c2ccc(F)cc2)c1-c1ccnc(Oc2ccccc2)n1 | inactive
54 | Nc1nc(=S)c2[nH]cnc2[nH]1 | inactive
55 | Oc1ccc(O)cc1 | inactive
56 | Cc1cc(SC2=C(O)C[C@@](CCc3ccc(N)cc3)(C(C)C)OC2=O)c(C(C)(C)C)cc1CO | inactive
57 | Cc1ccc(C(C)(C)C)c(O)c1 | inactive
58 | CC(C)COC(=O)CCCCC(=O)OCC(C)C | inactive
59 | CC(C)NCC(O)c1ccc(O)c(O)c1 (configuration not stated) | inactive
60 | CCc1cc(C2=C(C(=O)O)N(c3ccccc3C(F)(F)F)S(=O)(=O)c3ccccc32)cc2c1OCO2 | inactive
61 | c1ccc2occc2c1 | inactive
62 | CCCCC(CC)COP(=O)(OCC(CC)CCCC)OCC(CC)CCCC (configuration not stated) | inactive
63 | COC(=O)[C@H]1[C@H]2C[C@@H]3c4[nH]c5cc(OC)ccc5c4CCN3C[C@H]2C[C@@H](OC(=O)c2cc(OC)c(OC)c(OC)c2)[C@@H]1OC | inactive
64 | Cc1cc(Cc2ccc(N)c(C)c2)ccc1N | inactive
65 | CN(C)CCCN1c2ccccc2Sc2ccc(Cl)cc21 | inactive
66 | CN(C)C(=O)NC1(c2ccccc2)CCN(CCC[C@]2(c3ccc(Cl)c(Cl)c3)CCCN(C(=O)c3ccccc3)C2)CC1 | inactive
67 | O=C(O)CN(CC(=O)O)CC(=O)O | inactive
68 | CC1=C(C)S(=O)(=O)CCS1(=O)=O | inactive
69 | C/C=C/c1ccc(OC)cc1 | inactive
70 | CCCC(=O)O | inactive
71 | CCN(CC)CCOc1ccc(C(=C(Cl)c2ccccc2)c2ccccc2)cc1 | inactive
72 | CN(C)C(=O)NC1(c2ccccc2)CCN(CC[C@@]2(c3ccc(F)c(F)c3)CN(C(=O)c3ccccc3)CCO2)CC1 | inactive
